Screens from PubChem.
Most compounds without a hit are left out; they make up all but 2.2% or so of the library.
PHOSPHO1 inh: blocks human PHOSPHO1 phosphatase activity | 290,000 compounds, 1.1% hits | inhibition, % at 13.3 µM | Q8TCT1 | AID 1565 | recombinant PHOSPHO1, absorbance phosphatase assay; in the data active = inhibition above about 60%
Mot1-301 SUMO: blocks SUMOylation pathway, rescuing yeast Mot1-301 growth. S. cerevisiae Mot1-301 growth rescue, ATP luminescence, 38.5C; percent above DMSO median, 100 means doubled. growth rescue, % at 18.8 µM. 320,000 compounds, 1% hits. AID 2716;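 active = every valid replicate shows activation above 250% relative to neutral control wells; inactive = the rest, any valid replicate at or below 250%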;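 note: OY570 slx delta 5 strain wells were the positive control but not used for scaling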
p-CIP stab down: lowers stability of the mouse p/CIP coactivator protein. F442A p/CIP-EGFP cells, EGFP fluorescence, 16 h. decrease of EGFP signal, % at 10 µM. 290,000 compounds, 0.01% hits. AID 1984;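 active = EGFP signal decrease of at least 30% at 10 µM or well 3 SD below plate mean, unless failing retest; inactive = the rest, including hits failing retest or dose response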
PvdQ acylase: blocks Pseudomonas aeruginosa PvdQ acylase activity; purified PvdQ acylase, fluorescence plate reader; inhibition, % at 10 µM; 340,000 compounds, 0.063% hits; AID 488965; in the data active = inhibition above about 30%, passing the limit was not always enough;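 note: 0% = vehicle neutral wells and 100% = reference inhibitor wells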
GASC-1 inh: blocks human GASC-1 demethylase activity. inhibition, % at 2.35 µM. GST-JMJD2C(1-420) H3K9me3 demethylation, DELFIA europium. 330,000 compounds, 0.069% hits. Q9H3R0. AID 2099;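 active = more than half of a compound's replicate wells show inhibition beyond 50%, single wells judged on their own value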;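 note: signal counts dimethyl H3K9 product captured on neutravidin plate; 0% = median of DMSO wells and 100% = 0.3 times that DMSO median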
HDAC3 inh: human HDAC3 inhibition | AID 2718 | recombinant HDAC3, fluorogenic peptide/trypsin coupled, fluorescence | O15379 | inhibition, % at 8.3 µM | 320,000 compounds, 0.15% hits; in the data active = inhibition above about 26%, passing the limit was not always enough
Target sequence (O15379 whole entry, looked up): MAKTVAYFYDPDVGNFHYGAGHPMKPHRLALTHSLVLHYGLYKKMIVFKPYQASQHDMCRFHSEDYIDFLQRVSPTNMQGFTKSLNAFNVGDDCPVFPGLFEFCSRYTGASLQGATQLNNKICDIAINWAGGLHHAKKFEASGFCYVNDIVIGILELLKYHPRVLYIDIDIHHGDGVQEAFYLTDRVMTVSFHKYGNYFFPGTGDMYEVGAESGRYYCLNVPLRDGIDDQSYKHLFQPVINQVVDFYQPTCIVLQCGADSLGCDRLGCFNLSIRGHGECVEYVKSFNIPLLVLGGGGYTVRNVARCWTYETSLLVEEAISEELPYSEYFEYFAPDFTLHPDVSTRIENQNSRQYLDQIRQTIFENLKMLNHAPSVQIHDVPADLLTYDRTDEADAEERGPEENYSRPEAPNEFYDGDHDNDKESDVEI
* = called active by the depositor; / = not tested or not shown.

SMILES | PHOSPHO1 inh | Mot1-301 SUMO | p-CIP stab down | PvdQ acylase | GASC-1 inh | HDAC3 inh
COc1ccc(/C=C2/SC(c3ccc(C)cc3)=NC2=O)cc1OC | 73.7* | 22.4 | -3.3 | 7.5 | -2.0 | -2.7
CCOCC(=O)Nc1nc2ccc(C)cc2s1 | 3.9 | 7.8 | -10.2 | 32.4* | -4.7 | 6.8
COc1ccccc1OCCC(=O)OCC(=O)c1c(N)n(C)c(=O)n(C)c1=O | 40.8 | -14.3 | -1.4 | 31.9* | -3.9 | -5.1
COc1ccc(NC(=S)N2CCN(c3ccccn3)CC2)cc1OC | -11.4 | 3.5 | -9.8 | -15.0 | -0.7 | 0.2
O=C(Nc1ccccc1)c1ccc(=O)n(Cc2ccc(F)c(F)c2)c1 | 65.3* | -20.4 | -2.2 | 4.4 | -13.3 | -0.9
C/C(=N\Nc1ccc([N+](=O)[O-])cc1)c1cccc(N)c1 | 13.4 | 96.9 | -3.7 | -4.2 | -7.4 | /
CCc1ccccc1NC(=O)N1CCCC(CCC(=O)N(C)CCc2ccccn2)C1 (centres undefined) | 43.6 | -12.0 | 8.0 | -12.0 | -0.5 | /
O=C(CSc1nc2ccccc2n1CCc1ccccc1)NC1CCS(=O)(=O)C1 (centres undefined) | 97.4* | 5.4 | 0.8 | -11.7 | 1.4 | -4.4
Cc1ccccc1NC(=O)CCN1CCN(Cc2ccccc2)CC1 | -8.3 | -7.8 | 6.7 | -8.0 | 7.7 | -8.4
COc1cccc(OC)c1CNC(=O)C1CCC(=O)N(CC2CCCCC2)C1 (centres undefined) | 10.6 | 5.4 | -15.2 | 5.6 | -1.3 | 1.6
O=C1COc2ccc(-c3csc(NCC4CCCO4)n3)cc2N1 (centres undefined) | 35.0 | -0.9 | 5.9 | -13.1 | -4.0 | 5.7
Clc1ccc(-n2nnc(-c3nccs3)n2)cc1Cl | 51.5 | 330.4* | -15.0 | -18.2 | 16.6 | 4.8
O=C(NCC1CCCO1)c1nn2c(C(F)(F)F)cc(-c3ccc(Br)o3)nc2c1Br (centres undefined) | 27.5 | 5.9 | -3.6 | 2.7 | 0.4 | 4.1
C=CCN1C(=O)/C(=C\c2cccc(OC(=O)c3ccco3)c2)SC1=S | 27.9 | 3.8 | -8.2 | -15.8 | -2.4 | 2.6
COc1ccccc1N1C(=O)c2ccccc2NC1c1cc(OC)c(OC)c(OC)c1 (centres undefined) | / | -5.2 | -15.9 | -13.4 | 2.0 | -35.3
CCOC(=O)c1c(NC(C)=O)sc2c1CCC(C=O)=C2Sc1ccccc1 | 90.9* | -19.6 | -4.1 | -13.0 | -13.5 | -2.9
CCN(c1ccccc1C(=O)O)S(=O)(=O)c1cccc2nsnc12 | 37.3 | -14.9 | 6.7 | -12.0 | -5.9 | 6.4
CS/C(=N\S(=O)(=O)c1cccs1)NC(=O)CSc1nc2ccccc2s1 | 99.6* | -17.5 | -0.5 | -7.9 | 5.3 | 4.1
O=C(CCS(=O)(=O)c1cccs1)N1CCCC1 | 63.9* | -4.3 | -2.6 | -7.6 | -1.4 | 1.1
Cc1ccc(C(=O)N(C)CCOc2ccccc2)cc1S(=O)(=O)N1CCOCC1 | / | 0.0 | / | -11.0 | 0.4 | 5.4
Cc1cccc(N2N=C(C(=O)Nc3nc(C)cs3)CCC2=O)c1 | 15.3 | -1.9 | -5.4 | -9.5 | 0.1 | /
CCN1C(=O)/C(=C\c2cccc(OC(=O)c3ccco3)c2)SC1=S | 37.0 | 321.2* | -6.8 | -6.0 | 6.9 | 1.9
CC(=O)C[C@H](O)CC(=O)[C@@H]1OC(=O)CCCCCc2ccccc21 | / | -23.1 | / | -13.5 | 13.6 | -11.8
Nc1nc2c(s1)CCc1c-2cnn1-c1ccccc1 | 106.0* | 15.2 | -14.2 | -12.4 | -49.1 | -7.2
O=C(O)C1=C[C@@H](c2ccc(C(F)(F)F)cc2)C[C@@H](OCc2ccc(CO)cc2)O1 | -11.8 | -7.1 | -7.5 | -10.7 | 6.4 | 34.0*
SMILES | PHOSPHO1 inh | Mot1-301 SUMO | p-CIP stab down | PvdQ acylase | GASC-1 inh | HDAC3 inh
Cc1ccc(/C=C2/SC(=S)N(C3CCCCC3)C2=O)o1 | 17.1 | -1.6 | -9.5 | 7.8 | 29.4 | -0.5
CCN(C[C@H]1N[C@@](C)(C(=O)OC)[C@H]2C(=O)N(C)C(=O)[C@@H]12)C(=O)Nc1ccc(F)cc1 | / | -13.5 | / | -0.7 | 8.7 | -3.2
CSc1nc2c(cc1C#N)CCC2 | 6.2 | 109.3 | 7.4 | -7.0 | -6.2 | -1.0
CN(C(=O)CSc1nc2ccccc2o1)C1CCS(=O)(=O)C1 (centres undefined) | / | 2.8 | / | -2.5 | -12.1 | 1.8
Cc1ccc(S(=O)(=O)NCC(=O)OCC(=O)c2ccc(Cl)s2)cc1 | -0.6 | 352.8* | -10.7 | 8.0 | 14.6 | -7.0
S=c1[nH]nc(-c2cccc(Br)c2)o1 | 27.0 | 9.8 | -3.5 | -0.8 | -13.5 | -4.4
CCCC(=O)Nc1c2c(nn1-c1ccc(C)cc1C)CSC2 | 71.7* | -15.5 | -4.8 | -7.3 | -37.5 | 4.7
Cc1cnc(C(=O)OCC(=O)Nc2ccccc2[N+](=O)[O-])cn1 | / | -7.3 | / | -8.4 | 1.1 | -2.2
